According to PubChem BioAssay (NCATS):
The source made the active and inactive calls. Calls come from the whole dose curve; as a rule, active = well fitted curve in the direction sought with a large enough effect; inconclusive = small, poorly fitted or top-dose-only effect, or another doubt; inactive = no such curve, though single readings can be large or run the other way.

molecular target: Methanococcus maripaludis chaperonin (MmCpn) (UniProt Q6LX38); test: High-Throughput Screening for Modulators of Cytosolic Chaperonin Activity: MmCpn Primary Screen (AID 488978); details: Purified MmCpn ATPase activity, ADP HTRF detection, 10 min; series mostly up to 76.9 µM
Sequence (Q6LX38 1-543): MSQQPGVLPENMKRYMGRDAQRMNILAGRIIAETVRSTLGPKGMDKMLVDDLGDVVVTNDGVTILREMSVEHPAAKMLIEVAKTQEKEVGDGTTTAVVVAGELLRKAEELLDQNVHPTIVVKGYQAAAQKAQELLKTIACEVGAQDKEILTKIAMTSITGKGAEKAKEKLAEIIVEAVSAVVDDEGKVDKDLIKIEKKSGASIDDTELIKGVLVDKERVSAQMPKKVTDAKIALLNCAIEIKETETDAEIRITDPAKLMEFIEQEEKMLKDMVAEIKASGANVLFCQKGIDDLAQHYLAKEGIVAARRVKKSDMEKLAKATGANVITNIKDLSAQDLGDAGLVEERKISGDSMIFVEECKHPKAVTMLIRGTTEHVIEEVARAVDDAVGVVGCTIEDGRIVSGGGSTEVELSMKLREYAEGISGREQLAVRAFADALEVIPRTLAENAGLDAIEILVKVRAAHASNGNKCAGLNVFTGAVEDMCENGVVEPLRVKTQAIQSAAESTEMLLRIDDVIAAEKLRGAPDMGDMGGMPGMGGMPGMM
Procedure, shortened: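 ADP formation read by HTRF Transcreener, 665/590 nm emission after 320 nm excitation. Enzyme: archaeal chaperonin at 50 nM final; substrate ATP 30 uM final; 10 min, 37C, after 5 min compound preincubation at RT.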

Row | Structure (SMILES) | outcome
1 | CCCn1c(C)c(C(=O)c2ccc3ccccc3c2)c2ccccc21 | inactive
2 | C[C@]12Cc3cn4c(nc3C=C1CCC1C2CC[C@@]2(C)[C@H]1CC[C@@]2(O)C#N)nc1ccccc14 (some centres undefined) | inactive
3 | CCCN1CC[C@@H]2c3cc(O)ccc3CC[C@@H]21 | inactive
4 | CC1(C(=O)O)C2CCC(O2)C1(C)C(=O)O (centres undefined) | inactive
5 | NC(=O)c1ccc(OCC(O)CN2CC=C(c3ccc(F)cc3)CC2)cc1 (centres undefined) | inactive
6 | COc1ccc2c(c1)/C(=C/c1cnc[nH]1)C(=O)N2 | inactive
7 | O=[N+]([O-])c1cc(O)c(O)c([N+](=O)[O-])c1 | inactive
8 | OC1CCCCC1N1CCC(c2ccccc2)CC1 (centres undefined) | inactive
9 | CC(N)[C@H](O)c1ccc(O)c(O)c1 (some centres undefined) | inactive
10 | OCc1cnc[nH]1 | inactive
11 | NCCc1ccc(S(=O)(=O)F)cc1 | inactive
12 | COc1ccc(CNC(=O)/C=C/c2ccc3[nH]cc(CCN(C)C)c3c2)cc1 | inactive
13 | CCCCCCC(C)(C)c1ccc([C@@H]2C[C@H](O)CC[C@H]2CCCO)c(O)c1 | inactive
14 | NC(CCCCCP(=O)(O)O)C(=O)O (centres undefined) | inactive
15 | c1ccc2c(c1)[I+]c1ccccc1-2 | inactive
16 | Nc1ccc(CCN2CCN(c3cccc(C(F)(F)F)c3)CC2)cc1 | inactive
17 | N[C@@H](CCl)C(=O)O | inactive
18 | NC(Cc1ccc(N(CCCl)CCCl)cc1)C(=O)O (centres undefined) | inactive
19 | Cc1o[nH]c(=O)c1CC(N)C(=O)O (centres undefined) | inactive
20 | C#CCN[C@H](C)Cc1ccccc1 | inactive

Row | Structure (SMILES) | outcome
21 | O=C1C=CC(=O)C=C1 | inactive
22 | NC(=O)COc1c(F)cc(SCCNS(=O)(=O)c2ccccc2)cc1F | inactive
23 | NNC(N)=O | inactive
24 | Cc1c2ccncc2c(C)c2c1[nH]c1ccccc12 | inactive
25 | CC(=O)NBr | inactive
26 | CN1CC[C@@]2(C)c3cc(O)ccc3N(C)C12 (some centres undefined) | inactive
27 | CCCN(CCC)C1Cc2cc(OC)c(OC)cc2C1 | inactive
28 | CC(=O)c1c(O)c(C)c(O)c(Cc2c(O)c3c(c(C(=O)/C=C/c4ccccc4)c2O)OC(C)(C)C=C3)c1O | inactive
29 | CCCn1c(=O)c2[nH]c(C3CCCC3)nc2n(CCCOC(=O)c2ccc(S(=O)(=O)F)cc2)c1=O | inactive
30 | NC(N)=Nc1ccc2[nH]c3c(c2c1)C[C@@]1(O)[C@H]2Cc4ccc(O)c5c4[C@@]1(CCN2CC1CC1)[C@H]3O5 | inactive
31 | O=S1(=O)N(CCN2CC=C(c3c[nH]c4cc(F)ccc34)CC2)c2cccc3c2N1CCC3 | inactive
32 | CC(N)c1cccc(Cl)c1Cl (centres undefined) | inactive
33 | C=CCN1CC[C@]23c4c5ccc(O)c4O[C@H]2/C(=N/NC(=O)c2ccccc2)CC[C@@]3(O)[C@H]1C5 | inactive
34 | CCS(=O)(=O)Nc1cccc(C(=C2CCCCC2)c2cnc[nH]2)c1 | inactive
35 | O=[N+]([O-])c1ccc2nc(N3CCNCC3)ccc2c1 | inactive
36 | NCC(CP(=O)(O)O)c1ccc(Cl)cc1 (centres undefined) | inactive
37 | COc1ccc2[nH]c3c(c2c1)CCNC3 | inactive
38 | N[C@@H](Cn1oc(=O)[nH]c1=O)C(=O)O | inactive
39 | CN1C2CCC1CC(OC(c1ccccc1)c1ccccc1N)C2 (centres undefined) | inactive
